gsp antag: qHTS for Antagonists of gsp, the Etiologic Mutation Responsible for Fibrous Dysplasia/McCune-Albright Syndrome: qHTS; gsp-mutant cells, cAMP HTRF, 30 min; Potency, µM (highest dose often 76.9 µM), for inactives: at the top dose activity change, negative = inhibition, most hits filed as inhibitors; 340,000 compounds, 0.4% hits; calls by dose curve; cell line not stated here;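 further: intracellular cAMP measured with PDE inhibitor Ro 20-1724 present during compound exposure; on the % scale 0 is the no-effect control and ±100 the full control effect; nearly all actives have a fitted effect of over 65% in size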
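Cells, 2000/well, grown 16–24 h in DMEM 10% FBS with 0.5 mg/ml G418, then compounds plus […] (300 uM addition stock), 30 min at 37C. cAMP read by HTRF (cAMP-d2 and anti-cAMP antibody-K in lysis buffer) after 30 min RT.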
ALOX12 inh: Primary qHTS assay for inhibitors of human arachidonate 12S-lipoxygenase (ALOX12): Round 2; Polyunsaturated fatty acid lipoxygenase ALOX12 (Homo sapiens), P18054; purified 12hLO, xylenol orange hydroperoxide absorbance; Potency, µM (series often up to 108 µM), without a hit: at the highest dose activity change, negative = inhibition, actives largely listed as inhibitors; 580,000 compounds, 1.1% hits; AID 1671190, 2021; further: on the % scale 0 is the no-effect control and ±100 the full control effect
Target sequence (P18054 whole entry, looked up): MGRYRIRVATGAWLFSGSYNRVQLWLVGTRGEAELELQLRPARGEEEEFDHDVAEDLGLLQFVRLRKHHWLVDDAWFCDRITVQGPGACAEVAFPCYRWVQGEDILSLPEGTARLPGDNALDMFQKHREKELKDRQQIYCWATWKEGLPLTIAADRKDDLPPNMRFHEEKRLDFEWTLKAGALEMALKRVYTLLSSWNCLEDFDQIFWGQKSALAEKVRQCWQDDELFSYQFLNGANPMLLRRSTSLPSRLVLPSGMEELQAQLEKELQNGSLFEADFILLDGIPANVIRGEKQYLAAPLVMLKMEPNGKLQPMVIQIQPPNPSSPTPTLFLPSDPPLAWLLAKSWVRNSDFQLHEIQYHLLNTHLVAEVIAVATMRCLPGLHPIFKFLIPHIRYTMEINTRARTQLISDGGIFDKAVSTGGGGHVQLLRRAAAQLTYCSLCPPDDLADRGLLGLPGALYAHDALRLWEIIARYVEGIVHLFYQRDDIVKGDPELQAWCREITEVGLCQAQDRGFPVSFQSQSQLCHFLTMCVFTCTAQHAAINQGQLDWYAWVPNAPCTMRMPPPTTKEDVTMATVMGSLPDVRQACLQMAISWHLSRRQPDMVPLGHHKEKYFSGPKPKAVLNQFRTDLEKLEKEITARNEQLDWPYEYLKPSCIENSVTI
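Purified human 12hLO at 150 nM in 25 mM Hepes, 0.01% Triton X-100, pH 7.0, preincubated 15 min at room temperature with compound. Reaction started with 40 uM arachidonic acid, 30 min at room temperature. Hydroperoxide measured by Fe-xylenol orange, 573/405 nm absorbance ratio.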
Mito fusion act: qHTS Assay for Small Molecule Inhibitors of Mitochondrial Division or Activators of Mitochondrial Fusion; S. cerevisiae fusion-defective mutant growth rescue, CellTiterGlo 48 h; Potency, µM (top dose mostly 46.1 µM), for inactives: at the highest dose growth rescue (activation), most hits filed as activators; 320,000 compounds, 0.23% hits; AID 485298, 2010; further: % of control where 0% means no effect; nearly all actives have a fitted effect of over 45% in size
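Yeast fusion mutant, YPEG (non-fermentable carbon), compound, 48 h at 37C non-permissive; CellTiterGlo added, 10 min RT, luminescence read. Rescued growth = division inhibition.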
gsp agonist: qHTS for Agonist of gsp, the Etiologic Mutation Responsible for Fibrous Dysplasia/McCune-Albright Syndrome: qHTS. AID 624287, 2012. gsp mutant cells, cAMP HTRF, 30 min. Potency, µM (titrated, usually from 76.9 µM), for inactives: at the top dose activation (cAMP increase), hits mostly activators. 340,000 compounds, 0.13% hits; active means well fitted activation curve with a large enough effect; inconclusive means small, poorly fitted or top-dose-only effect, or another doubt; inactive means no such curve, though single readings can be large or run the other way; cell line not stated here;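 further: phosphodiesterase inhibitor Ro 20-1724 added with compounds to block cAMP breakdown; nearly all actives have a fitted effect of over 60% in size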
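Cells stably selected in G418 were plated at 2000/well, grown 16-24 hr, then given compounds in DMSO with the PDE inhibitor […] (300 uM solution added) for 30 min at 37C; cAMP was read by HTRF.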
FUS suppressor: qHTS for Suppressors of FUS Proteinopathy: Primary screen using FUS-linked yeast assay; 390,000 compounds, 0.24% hits; Potency, µM (doses to about 76.6 µM), most hits filed as activators; S. cerevisiae FUS-expressing, growth rescue, OD600, 24 h;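 further: plate controls were DMSO vehicle for no effect and reference control for full effect; nearly all actives have a fitted effect of over 55% in size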
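Yeast expressing FUS under galactose induction, OD 0.005 in 2% galactose medium; compounds in a dilution series, 24 h at 30C. Growth rescue by absorbance at 600 nm; CP55940 positive control, DMSO negative.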
Starred values were filed as active, the others as inactive; i = inactive; u = inconclusive; x = no result shown; ! = not active in a repeat; [ ] = remark or other dose. Only some compounds are listed: those with a hit (about 1.6% of all), similar ones and a draw of the others. Unless noted, the call rests on the fitted dose curve; in most records, active means well fitted curve in the direction sought with a large enough effect; inconclusive means small, poorly fitted or top-dose-only effect, or another doubt; inactive means no such curve, though single readings can be large; an effect the other way counts as inactive or inconclusive. Potency means the concentration at half of the fitted maximal effect.

SMILES	gsp antag	ALOX12 inh	Mito fusion act	gsp agonist	FUS suppressor
COc1cc(C(=O)Nc2ccccc2)cc2c1OCCO2	x	-21.3%	x	x	x
Cn1cccc1Cc1nnc(SCC(=O)Nc2ccc(F)cc2F)n1-c1ccc(F)cc1	-3.3%	u	3.0%	-34.8%	i
O=C(c1ccc(C#Cc2ccccc2)o1)N1CCN(c2ccccn2)CC1	35.5µM*	10.2%	u	-15.1%	i
O=C(O)c1ccccc1NC(=O)c1ccccc1Nc1ccccc1	31.6µM*	75.6%	-10.9%	-7.8%	i
Cc1cc(F)ccc1NC(=O)c1nn(-c2ccccc2)c(=O)c2ccccc12	x	-18.9%	x	x	x
CCc1c(-c2ccc(Cl)cc2)ncn1Cc1cccc(-c2ccccc2)c1	x	8.91µM*	x	x	u
CCOC(=O)C1=C(C)N=c2s/c(=C/c3ccc(OCC(=O)O)c(OC)c3)c(=O)n2C1c1ccc(Cl)cc1 (stereo not given)	35.5µM*	25.1µM*	x	19.3%[15.4 µM]	u
Cc1nn(-c2ccccc2)c(Cl)c1C(=O)N1CCN(c2ncnc3c2cnn3-c2ccccc2)CC1	12.6µM*	i	-12.8%	22.0%	i
O=C(O)C(Cc1ccccc1)N1C(=O)/C(=C/c2cccnc2)SC1=S (stereo not given)	3.2%	u	1.0%	11.1%[15.4 µM]	i
CC1=C[C@@H](CN2CCN(CCO)CC2)[C@H](C(C)C)C[C@H]1Cc1nnc(-c2ccc(N(C)C)cc2)o1	x	-4.9%	x	x	x
O=c1cc(CO)oc(CN2CCN(c3cccc(C(F)(F)F)c3)CC2)c1O	-5.7%	1.41µM*	1.0%	14.4%	i
COC(=O)c1cc(NC(=O)Cn2nc(-c3ccccc3)c3c(c2=O)CCCC3)cc(C(=O)OC)c1	x	-11.6%	x	x	i
Cc1cccc(OCCCC(=O)Nc2ccc(S(N)(=O)=O)cc2)c1	15.9%	6.8%	-1.1%	3.1%[15.4 µM]	i
C=CC(C)(CCC=C(C)C)OC(=O)C(C)C (stereo not given)	x	13.5%[176 µM]	x	x	x
CCOc1ccc(CCNC(=O)C2CCCN(c3nc4ccc(OCC)cc4s3)C2)cc1 (stereo not given)	x	8.3%	x	x	x
CCc1nnc(NC(=O)CSc2nnc(-c3ccccc3O)n2CC)s1	-7.5%	-9.8%	-2.4%	13.1%	i
COc1ccc(/C=N/NC(N)=S)cc1	10.1%	25.1µM*	-7.7%	-11.9%[15.4 µM]	i
Cc1ccc(-n2nnc(-c3nc(-c4ccccc4Cl)no3)c2C)cc1F	x	8.0%	x	x	x
COc1cc2ccccc2cc1C(=O)Nc1nnn(C)n1	x	26.0%	x	x	x
Cc1ccc(C2C(C(=O)c3ccco3)=C(O)C(=O)N2c2ncccn2)cc1 (stereo not given)	4.5%	20.4%	-6.5%	20.5%[15.4 µM]	i
NC(=S)NNc1ccnc2cc(Cl)ccc12	-26.5%	5.62µM*	-1.7%	14.1%[15.4 µM]	i
CCCCn1c(=O)[nH]c(=O)c2c1nc(CCC(=O)NCc1cccc(OC)c1)n2CC(C)C	x	-12.0%	x	x	x
CN(C)/C=C/C(=O)c1cnc(-c2ccccc2)s1	4.4%	u	-0.7%	u	i
CCc1c(C)sc(NC(=O)c2cc(-c3ccncc3)nc3c(C)c(C)ccc23)c1C#N	x	-6.3%	x	x	x
O=C(O)CCNC(=O)C(F)(F)C(F)(F)C(F)(F)C(F)(F)C(F)(F)C(F)(F)F	x	11.2µM*	x	x	x
COc1ccc(CCNC(=O)c2ccc(CS(=O)(=O)c3ccc(Cl)cc3)o2)cc1OC	39.8µM*	-23.3%	-0.2%	-21.1%	i
CC(=O)NCCNc1ncncc1-c1ccc(N(C)C)cc1	x	44.7µM*	x	x	x
CCC(C(=O)NCCc1ccc(C)cc1)n1nc(C)c2c(C)n(-c3ccccc3)nc2c1=O (stereo not given)	50.1µM*	0.7%	-8.8%	u	i
Cc1ccc(C(=O)Nc2ccc3c(c2)C(=O)N(C)C3=O)c(C)c1	7.8%	26.5%	-0.2%	35.5µM*	i
Cc1cccnc1NC(=S)Nc1ccc(Br)cc1Cl	-4.5%	11.2µM*	1.8%	-25.3%	i

Assay outcomes: PubChem BioAssay, National Center for Advancing Translational Sciences (NCATS)
